Experimental data as given in PubChem BioAssay (NCATS).
Several values for one entry are separate records, joined by “and”; a condition that tells them apart may be missing. Equal values may be shown once. A number with no mark means an inactive call. Results filed as inconclusive are left out. A call without a number means that no potency is given here. Activity calls are given as the source filed them. Calls come from the whole dose curve; as a rule, active = well fitted curve in the direction sought with a large enough effect; inconclusive = small, poorly fitted or top-dose-only effect, or another doubt; inactive = no such curve, though single readings can be large; an effect the other way counts as inactive or inconclusive.

How the values were obtained:
[1] = system: Zika virus NS2B-NS3 protease (linked construct); test: Primary screen NINDS Rhodamine qHTS for Zika virus inhibitors (AID 1347160); note: nearly all actives have a fitted effect of over 55% in size
Summary of the method: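 Single-chain NS2B-NS3 protease, 25 nM, pH 8.0; compounds preincubated 15 min. Activity: Rhodamine110 release from 1.5 microM substrate over 15 min, room temperature, data fitted to 4-parameter Hill.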

[2] = target: Calcium and integrin-binding protein 1 (Homo sapiens) (UniProt Q99828); test: Primary qHTS for Identification of Calcium Integrin Binding Protein 1 (CIB1) Competitor (AID 1508620);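 note: GST tagged CIB1 binding a fluorescein labelled alphaIIb integrin peptide tracer; top concentration of the series differs between compounds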
Summary of the method: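 Fluorescence polarization competition: CIB1-GST (1 uM final) preincubated with compound 15 min at room temperature, then FITC-labeled alphaIIb peptide (100 nM final) added for another 15 min. Polarization read at Ex 480/Em 540.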

[3] = Primary qHTS for inhibitors of nuclear receptor binding SET domain protein 2 (NSD2) in an isogenic RCH-ACV NSD2 p.E1099K mutant (9B) (AID 1645876); note: nearly all actives have a fitted effect of over 70% in size; note: potency is the fitted concentration of half-maximal effect
[4] = Primary qHTS for inhibitors of nuclear receptor binding SET domain protein 2 (NSD2) in an RCH-ACV wild type WT cells (2C) (AID 1645877); note: nearly all actives have a fitted effect of over 70% in size; note: potency is the fitted concentration of half-maximal effect
[5] = target: Luciferin 4-monooxygenase (Photinus pyralis) (UniProt P08659); test: Primary firefly luciferase (FLuc) qHTS assay for identification of artifact compounds. (AID 1845220); note: nearly all actives have a fitted effect of over 60% in size
Summary of the method: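 Reaction readout was CCD-imaged luminescence, taken 5 min after adding 10 nM purified firefly enzyme to compound-treated wells holding 10 uM luciferin and ATP in pH 7.6 buffer.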

[6] = Primary fluorescence-based thiol-reactive (MSTI) qHTS assay for identification of artifact compounds. (AID 1845221); note: nearly all actives have a fitted effect of over 65% in size; note: potency is the fitted concentration of half-maximal effect
Summary of the method: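 MSTI probe at 4 uM final in 2% DMSO/PBS pH 7.4; compounds, 1 h at room temperature in dark. Fluorescence Ex/Em 525/598 nm, normalised to Acetyl-MSTI and MSTI, fitted to 4-parameter Hill.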

[7] = system: Nanoluciferase (engineered Oplophorus gracilirostris luciferase); test: Primary Nanoluciferase (NLuc) qHTS assay for identification of artifact compounds. (AID 1845222);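 note: NLuc secreted into diluted conditioned medium of S16 cells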
Summary of the method: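 Concentration-response data were obtained by luminescence after 5 min with Nano-Glo substrate at 1:100. The enzyme was diluted S16 NLuc-expressing cell medium, preincubated with compound for 15 min at RT. Curves were fitted with a 4-parameter Hill model.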

[8] = Primary redox qHTS assay for identification of artifact compounds. (AID 1845223)
Summary of the method: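 Redox-cycling detection via DTT (250 uM final) oxidation coupled to Amplex Red (25 uM)/HRP (250 mU/mL) in HBSS. 15 min preincubation plus 30 min after DTT, room temperature. Ex/Em 525/598 nm; 4-parameter Hill fit against DMSO and 10 uM DA3003.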

[9] = system: C33A; test: Primary qHTS to identify gynecologic anti-cancer compounds using libraries of approved drugs and bioactive compounds (AID 1345084); conditions: Gynecologic cancer cell panel viability, ATPlite luminescence, 48 h; series mostly up to 57.5 µM; note: nearly all actives have a fitted effect of over 55% in size; note: potency is the fitted concentration of half-maximal effect
Summary of the method: (§1)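 Cells, 1,000 per well, plated 16 h, then exposed 48 h at 37 C to compounds. Viability by ATPlite luminescence after 15 min at room temperature.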

[10] = system: CAOV3; test: as above; conditions: Gynecologic cancer cell panel viability, ATPlite luminescence, 48 h; series mostly up to 57.5 µM
Summary of the method: as §1

[11] = system: CASKI; test: as above; conditions: Gynecologic cancer cell panel viability, ATPlite luminescence, 48 h; series mostly up to 57.5 µM
Summary of the method: as §1

[12] = system: Es-2; test: as above; conditions: Gynecologic cancer cell panel viability, ATPlite luminescence, 48 h; series mostly up to 57.5 µM
Summary of the method: as §1

[13] = system: HeLa; test: as above; conditions: Gynecologic cancer cell panel viability, ATPlite luminescence, 48 h; series mostly up to 57.5 µM
Summary of the method: as §1

[14] = system: Hek293T; test: as above; conditions: Gynecologic cancer cell panel viability, ATPlite luminescence, 48 h, control line for the selectivity index; series mostly up to 57.5 µM
Summary of the method: as §1

[15] = system: JEG-3; test: as above; conditions: Gynecologic cancer cell panel viability, ATPlite luminescence, 48 h; series mostly up to 57.5 µM
Summary of the method: as §1

[16] = system: OV90; test: as above; conditions: Gynecologic cancer cell panel viability, ATPlite luminescence, 48 h; series mostly up to 57.5 µM
Summary of the method: as §1

[17] = system: Tov-21-G; test: as above; conditions: Gynecologic cancer cell panel viability, ATPlite luminescence, 48 h; series mostly up to 57.5 µM
Summary of the method: as §1

[18] = system: Tov112D; test: as above; conditions: Gynecologic cancer cell panel viability, ATPlite luminescence, 48 h; series mostly up to 57.5 µM
Summary of the method: as §1

[19] = target: Glutathione peroxidase 1 (Homo sapiens) (UniProt P07203); test: Primary qHTS Assay for Inhibitors of Recombinant Selenoprotein Glutathione Peroxidase 1 (GPX1) (AID 1845191); note: nearly all actives have a fitted effect of over 65% in size
Summary of the method: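 GPX1 10 nM, GR 100 nM, GSH 1 mM, NADPH 0.5 mM, CHP 0.5 mM (final). 30-min cpd preincubation, RT. Ex340/Em450 read t=0, t=15 min.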

[20] = target: Phospholipid hydroperoxide glutathione peroxidase GPX4 (Homo sapiens) (UniProt P36969); test: Primary qHTS Assay for Inhibitors of Recombinant Selenoprotein Glutathione Peroxidase 4 (GPX4) (AID 1845192); conditions: outcome: dose series up to 50 µM unless noted; note: nearly all actives have a fitted effect of over 65% in size
Summary of the method: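 qHTS, GR-coupled: GPX4 200 nM + cpd 30 min RT → GSH 1 mM, NADPH 0.5 mM, GR 100 nM → CHP 0.5 mM start; fluor 340/450 at t0 and t15 min; no-enzyme wells as control.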

Sequence of Calcium and integrin-binding protein 1 (Homo sapiens) (Q99828 whole entry, looked up): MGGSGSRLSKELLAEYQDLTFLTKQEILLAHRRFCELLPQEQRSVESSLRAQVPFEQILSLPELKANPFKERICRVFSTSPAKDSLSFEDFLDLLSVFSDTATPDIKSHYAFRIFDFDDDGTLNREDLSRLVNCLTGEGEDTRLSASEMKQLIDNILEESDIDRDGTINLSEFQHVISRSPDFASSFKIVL
Sequence of Glutathione peroxidase 1 (Homo sapiens) (P07203 whole entry, looked up): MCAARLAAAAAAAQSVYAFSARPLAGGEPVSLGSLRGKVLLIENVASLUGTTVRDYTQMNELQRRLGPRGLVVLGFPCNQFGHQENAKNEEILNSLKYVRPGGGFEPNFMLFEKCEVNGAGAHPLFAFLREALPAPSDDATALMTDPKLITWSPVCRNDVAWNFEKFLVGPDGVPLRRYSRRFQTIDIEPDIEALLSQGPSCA
Sequence of Phospholipid hydroperoxide glutathione peroxidase GPX4 (Homo sapiens) (P36969 whole entry, looked up): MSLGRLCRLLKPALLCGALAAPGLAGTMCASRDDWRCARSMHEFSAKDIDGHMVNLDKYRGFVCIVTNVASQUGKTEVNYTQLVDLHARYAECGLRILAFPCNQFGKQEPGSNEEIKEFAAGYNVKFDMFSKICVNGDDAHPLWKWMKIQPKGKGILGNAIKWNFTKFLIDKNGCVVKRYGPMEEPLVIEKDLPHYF

COc1c(N2CC3CCCNC3C2)c(F)cc2c(=O)c(C(=O)O)cn(C3CC3)c12 (centres undefined)
Potency [1]: inactive | outcome [2]: inactive | Potency [3]: inactive | Potency [4]: inactive | Potency [5]: inactive | Potency [6]: inactive | Potency [7]: inactive | Potency [8]: inactive | Potency [9]: inactive | Potency [10]: inactive | Potency [11]: inactive | Potency [12]: inactive | Potency [13]: inactive | Potency [14]: inactive | Potency [15]: inactive | Potency [16]: inactive | Potency [17]: inactive | Potency [18]: inactive

Cc1cc(C)c(-c2csc(NC(=O)c3ccccc3)n2)c(C)c1
Potency [1]: inactive | outcome [2]: inactive | Potency [3]: 4.09 µM (active) | Potency [4]: 4.09 µM (active) | Potency [19]: inactive | Potency [20]: inactive | Potency [5]: inactive | Potency [6]: inactive | Potency [7]: inactive | Potency [8]: inactive | Potency [12]: inactive | Potency [13]: inactive | Potency [15]: inactive | Potency [16]: inactive | Potency [17]: inactive

CC[C@H]1OC(=O)[C@H](C)[C@@H](O[C@H]2C[C@@](C)(OC)[C@@H](O)[C@H](C)O2)[C@H](C)[C@@H](O[C@@H]2O[C@H](C)C[C@H](N(C)C)[C@H]2O)[C@](C)(O)C[C@@H](C)/C(=N/OCOCCOC)[C@H](C)[C@@H](O)[C@]1(C)O
Potency [1]: inactive | outcome [2]: inactive | Potency [3]: inactive | Potency [4]: inactive | Potency [20]: inactive | Potency [5]: inactive | Potency [6]: inactive | Potency [7]: inactive | Potency [8]: inactive | Potency [9]: inactive | Potency [10]: inactive | Potency [11]: inactive | Potency [12]: inactive | Potency [13]: inactive | Potency [14]: inactive | Potency [15]: inactive | Potency [16]: inactive | Potency [17]: inactive | Potency [18]: inactive

Cc1cc(CS(=O)(=O)c2ccccc2)cc(OCc2ccc(CN3CCC[C@@H]3CO)cc2)c1
Potency [1]: inactive | outcome [2]: inactive | Potency [3]: 12.9 µM (active) and 16.6 µM (active) | Potency [4]: 18.3 µM (active) and 14.8 µM (active) | Potency [19]: inactive | Potency [20]: inactive | Potency [5]: inactive | Potency [6]: inactive | Potency [7]: inactive | Potency [8]: inactive | Potency [11]: inactive | Potency [12]: inactive | Potency [13]: inactive | Potency [16]: 25.1 µM (active)

CC(=O)N[C@@H](CC(=O)O)C(=O)N[C@@H](CCC(=O)O)C(=O)N[C@H](C(=O)N[C@@H](CC(=O)O)C(=O)Nc1ccc2c(C)cc(=O)oc2c1)C(C)C
Potency [1]: inactive | Potency [3]: 5.78 µM (active) | Potency [4]: 5.15 µM (active) | Potency [19]: inactive | Potency [5]: inactive | Potency [7]: inactive | Potency [13]: inactive | Potency [14]: inactive | Potency [15]: inactive | Potency [16]: inactive | Potency [18]: inactive

COc1ccc(CNC(=O)Nc2ncc([N+](=O)[O-])s2)cc1
Potency [1]: inactive | outcome [2]: inactive | Potency [3]: 18.6 µM (active) | Potency [4]: 18.6 µM (active) | Potency [19]: inactive | Potency [20]: inactive | Potency [6]: 2.67 µM (active) | Potency [7]: inactive | Potency [8]: inactive | Potency [10]: inactive | Potency [11]: inactive | Potency [15]: inactive | Potency [17]: inactive | Potency [18]: inactive

Cc1cc(CN)cc(C)c1NC(=O)c1ccc(-c2cc(Cl)ccc2Cl)o1
Potency [1]: inactive | outcome [2]: inactive | Potency [3]: 18.3 µM (active) | Potency [4]: 9.16 µM (active) | Potency [19]: inactive | Potency [20]: inactive | Potency [5]: inactive | Potency [6]: inactive | Potency [7]: inactive | Potency [8]: inactive | Potency [9]: inactive | Potency [10]: inactive | Potency [11]: inactive | Potency [12]: inactive | Potency [13]: inactive | Potency [14]: inactive | Potency [15]: inactive | Potency [16]: inactive | Potency [17]: inactive | Potency [18]: inactive

C=C1[C@@H](C2=CC(=O)OC2)CC[C@@]2(O)[C@@H]1CC1[C@H]2CC[C@@H]2C[C@@H](O[C@H]3O[C@@H](C)[C@@H](O[C@@H]4O[C@H](CO[C@@H]5O[C@H](CO)[C@@H](O)[C@H](O)[C@H]5O)[C@@H](O)[C@H](O)[C@H]4O)[C@H](OC)[C@H]3O)CC[C@]12C (some centres undefined)
Potency [1]: inactive | outcome [2]: inactive | Potency [3]: 1.94 µM (active) | Potency [19]: inactive | Potency [20]: inactive | activity change, negative = inhibition [5]: 0.528% [at 11.6 µM] | activity, negative = inhibition [7]: -0.15% [at 11.6 µM] | Potency [9]: 3.55 µM (active) | activity change, negative = cytotoxicity [11]: -6.72% [at 11.6 µM] | activity change, negative = cytotoxicity [16]: -0.0855% [at 11.6 µM] | Potency [17]: 3.16 µM (active) | Potency [18]: 2.24 µM (active)

CCNC(=O)[C@@H]1CCCN1C(=O)[C@H](CCCN=C(N)N)NC(=O)[C@H](CC(C)C)NC(=O)[C@@H](CC(C)C)NC(=O)[C@H](Cc1ccc(O)cc1)NC(=O)[C@H](CO)NC(=O)[C@H](Cc1c[nH]c2ccccc12)NC(=O)[C@H](Cc1cnc[nH]1)NC(=O)[C@@H]1CCC(=O)N1
outcome [2]: inactive | Potency [3]: inactive | Potency [20]: inactive | Potency [5]: inactive | Potency [6]: inactive | Potency [7]: inactive | Potency [9]: inactive | Potency [10]: inactive | Potency [11]: inactive | Potency [12]: inactive | Potency [13]: inactive | Potency [14]: inactive | Potency [15]: inactive | Potency [16]: inactive | Potency [17]: inactive | Potency [18]: inactive

CC(=O)C1=C(O)C2c3c[nH]c4cccc(c34)CC2C(C)(C)N(C)C1=O (centres undefined)
Potency [1]: inactive | outcome [2]: inactive | Potency [3]: 18.3 µM (active) | Potency [4]: 14.5 µM (active) | Potency [20]: inactive | Potency [5]: inactive | Potency [6]: 3.36 µM (active) | Potency [10]: inactive | Potency [13]: inactive | Potency [14]: inactive | Potency [15]: inactive | Potency [16]: inactive | Potency [17]: inactive | Potency [18]: inactive

C=CC(=O)N1CCN(C(=O)c2cc(-c3cc(Cl)ccc3Cl)c(Cl)cc2OC)CC1
Potency [1]: inactive | outcome [2]: inactive | Potency [3]: 11.5 µM (active) | Potency [4]: 8.17 µM (active) | Potency [19]: inactive | Potency [5]: inactive | Potency [6]: inactive | Potency [7]: inactive | Potency [8]: inactive | Potency [11]: inactive | Potency [15]: inactive | Potency [16]: inactive

C=CC(=O)Nc1cc(Nc2nccc(-c3cn(C)c4ccccc34)n2)c(OC)cc1N(C)CCN(C)C
outcome [2]: inactive | Potency [3]: 3.32 µM (active) | Potency [4]: 2.95 µM (active) | Potency [19]: inactive | Potency [20]: inactive | Potency [5]: inactive | Potency [7]: inactive | Potency [10]: 35.5 µM (active) | Potency [11]: 14.1 µM (active)
